Test in all cases: NCI-60 one-dose screen, 48 h (100 = growth as untreated, 0 = no growth, -100 = all killed)
Assay [1] concerns SK-MEL-2 melanoma. Particulars: 10 µM unless noted.
The subject of assay [2] is EKVX NSCLC. Particulars: 10 µM.
For assay [3], the system named is SN12C renal. Particulars: 10 µM unless noted.
The test system of assay [4] is UO-31 renal. Particulars: 10 µM unless noted.
The subject of assay [5] is TK-10 renal. Particulars: 10 µM unless noted.
The subject of assay [6] is ACHN renal. The conditions noted are these: 10 µM unless noted.
For assay [7], the system named is CAKI-1 renal. The conditions noted are these: 10 µM unless noted.
Assay [8] deals with CCRF-CEM leukemia. The conditions noted are these: 10 µM.
For assay [9], the system named is MOLT-4 leukemia. The conditions noted are these: 10 µM unless noted.
The subject of assay [10] is RPMI-8226 leukemia. The conditions noted are these: 10 µM unless noted.
Assay [11] deals with OVCAR-8 ovarian. Particulars: 10 µM unless noted.
Assay [12] relates to OVCAR-5 ovarian. Particulars: 10 µM unless noted.
Assay [13] deals with IGROV1 ovarian. Particulars: 10 µM unless noted.
Assay [14] concerns OVCAR-3 ovarian. Particulars: 10 µM unless noted.
Assay [15] has as its system NCI/ADR-RES ovarian. Particulars: 10 µM unless noted.
For assay [16], the system named is A498 renal. The conditions noted are these: 10 µM unless noted.
The test system of assay [17] is SR leukemia. The conditions noted are these: 10 µM unless noted.
Assay [18] deals with OVCAR-4 ovarian. The conditions noted are these: 10 µM unless noted.
Assay [19] deals with SK-OV-3 ovarian. The conditions noted are these: 10 µM unless noted.
The test system of assay [20] is HS 578T breast. Particulars: 10 µM unless noted.

Structures are written as SMILES. Where “and” joins values, the source holds several entries; their conditions need not be identical. Equal entries are not always repeated. About 83,000 compounds went through this panel and 20% of them were active in at least one assay; those are over-represented in the sample as a whole.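 Single-dose data. Exposure time 48 hours. Values below 10 considered active.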 Unmarked numbers belong to inactive results. Calls of active or inactive are those of the source.

For 18 compounds, growth results are on record in PubChem BioAssay (NCI).

For the compound `Cc1cc(-c2cc(C)c(O)c(C)c2)cc(C)c1O`, the growth in assay [1] was 73.5%; in assay [2], 68.2%; in assay [3], 90.5%; in assay [4], 77.1%; in assay [5] it was 90.5%; in assay [6], 92.1%. Further, the growth in [7] is 59.4%; in [8], 82.6%; in assay [9], 74.9%; in assay [10], 79.4%; in assay [11] it was 95%; in assay [12], 95.6%. The growth in [13] was 100%; in assay [14], 97.2%; in [15], 76%.

With `Cl`, the growth in assay [2] is 100%; in assay [3], 104%; in assay [4], 87.1%; in assay [5], 109%; in assay [6], 104%; in [7], 95.6%. Moreover, the growth in [16] was 88.1%; in assay [8], 106%; in assay [9], 88.5%; in assay [17], 104%; in [11], 98.6%; in assay [12], 105%. For the same compound, the growth in [18] is 125%; in assay [13], 120%; in assay [14], 119%; in assay [15] it was 102%.

Turning to `COc1cc(C(O)C2C(=O)OCC2C2(c3ccc4c(c3)OCO4)SCCCS2)cc(OC)c1OC` (centres undefined), the growth in [1] was 95.6%; in assay [2], 88.7%; in [3], 101%; in assay [4] it was 93.2%; in assay [5] it was 98.2%; in assay [6] it was 103%. Further, the growth in assay [7] was 93.8%; in [16], 84.4%; in [8], 98.2%; in [9], 94%; in assay [11], 102%; in [12] it was 97.2%. The growth in [18] is 103%; in [13], 94.5%; in assay [14], 105%; in [15] it was 89.4%.

For the compound `OC1COC(OCc2ccccc2)C(O)C1O` (centres undefined), the growth in [1] was 99%; in assay [3] it was 99.4%; in [4], 81.9%; in assay [6], 106%; in [7], 105%; in assay [16] it was 92.9%. The growth in assay [9] was 98.9%; in [10], 103%; in [12], 99.1%; in assay [18], 88.5%; in assay [19], 98.9%; in assay [13] it was 92.4%. Also, the figures for the growth in assay [14] and in assay [15] were 106% and 103%, respectively.

With `Cc1cc2ccccc2cn1`, the growth was 107% in assay [1]; 93% in assay [2]; 94% and 104% in assay [3]; 83.2% and 82.6% in assay [4]; 103% and 93.4% in [5]; 107% and 102% in assay [6]. Moreover, the growth is 100% and 67.8% in [7]; 100% and 197% in [16]; 102% and 120% in assay [8]; 112% and 88.7% in assay [9]; 109% in [17]; 102% in assay [11]. Further, the growth is 107% in [12]; 144% in [13]; 112% and 111% in [14]; 103% and 118% in assay [15].

Take `Brc1ccc(SSc2ccc(Br)cc2)cc1`: the growth in assay [1] is 101%; in [3] it was 63.8%; in assay [4] it was 49.6%; in assay [5] it was 97.1%; in assay [6], 109%; in assay [7], 106%. The growth in [16] was 71.2%; in [8] it was 8.01% (active); in assay [9], 4.43% (active); in assay [17], 57.8%; in assay [11], 83.9%; in assay [12], 90.8%. The growth is 91.2% in assay [18]; 29.3% in [13]; 85.4% in assay [14]; 96.9% in assay [20]; 66.2% in assay [15].

As to `CC(=O)NCC(=O)c1ccc([N+](=O)[O-])cc1`, the growth in assay [1] was 136%; in [2], 102%; in [3], 105%; in [4], 80.5%; in assay [6], 103%; in [7], 103%. In addition, the growth in assay [16] is 81.2%; in assay [8], 99.5%; in [9], 98.4%; in assay [17] it was 104%; in assay [11], 103%; in assay [12] it was 103%. Also, the growth is 108% in assay [19], 107% in assay [13], 105% in assay [14] and 104% in assay [15].

For `c1ccc(-c2nc3ccccc3s2)cc1`, the growth is 112% in assay [1]; 85.5% in assay [2]; 88.7% in assay [3]; 66.9% in assay [4]; 87.1% in [6]; 79.7% in assay [7]. Further, the growth is 100% in [16]; 101% in [8]; 103% in assay [9]; 103% in [17]; 88.3% in [11]; 84.1% in assay [12]. Besides, the growth in assay [18] is 101%; in assay [13] it was 75.4%; in assay [14], 105%; in assay [20] it was 93%; in [15], 96.1%.

Turning to `OCCN1CCCCCCC1`, the growth in assay [1] is 112%; in [3] it was 93.7%; in assay [4] it was 88%; in [5] it was 99.9%; in assay [6], 103%; in assay [7], 93.2%. Besides, the growth was 100% in assay [16]; 106% in [9]; 109% in assay [17]; 101% in assay [11]; 109% in assay [12]; 104% in [13]. Besides, the growth in assay [14] is 111%; in assay [15] it was 102%.

For the compound `Cc1cc(-c2ccc(N=Nc3ccc4c(S(=O)(=O)O)cc(S(=O)(=O)O)c(N)c4c3O)c(C)c2)ccc1N=Nc1ccc2c(S(=O)(=O)O)cc(S(=O)(=O)O)c(N)c2c1O`, the growth was 112% in assay [1]; 86.6% in assay [2]; 99.1% in assay [3]; 74.1% in assay [4]; 112% in [5]; 91.6% in assay [6]. Moreover, the growth in assay [7] is 86.9%; in assay [16], 103%; in assay [8], 85.7%; in [11], 101%; in assay [12], 90.2%; in [13], 78.5%. Further, the growth in assay [14] is 95.5%; in assay [15] it was 103%.

Turning to `CC1(C)COC(=S)N1`, the growth in assay [1] was 107%; in [2], 94.1%; in [3] it was 93.5%; in assay [4] it was 90.7%; in assay [5], 101%; in assay [6] it was 97.5%. Besides, the growth is 95.7% in assay [7]; 121% in assay [16]; 108% in [8]; 108% in [9]; 93.8% in [17]; 103% in assay [11]. For the same compound, the growth was 93.4% in assay [12], 95.8% in assay [13], 110% in assay [14] and 106% in assay [15].

With `O=C(/C=C/c1ccccc1)c1ccccc1`, the growth in assay [1] was 101%; in [2], 93.4%; in assay [3], 100%; in assay [4] it was 79.3%; in assay [5], 114%; in [6], 107%. Besides, the growth is 99.2% in assay [7]; 94.2% in assay [16]; 32% in [10]; 103% in assay [11]; 98.4% in assay [12]; 95.3% in [18]. The growth in assay [13] was 84.7%; in [14], 98.7%; in assay [20], 98.4%; in assay [15], 118%.

As for `Cc1ccc(S(=O)(=O)c2ccccc2)cc1`, the growth in assay [1] is 38.6%; in [2] it was 76.7%; in assay [3], 50.4%; in assay [5] it was 51.6%; in [6], 56%; in assay [7] it was 25.4%. Besides, the growth is 28% in assay [16]; 11.5% in [8]; 32.5% in [9]; 34.7% in assay [17]; 55.1% in assay [11]; 80.1% in assay [12]. For the same compound, the growth in assay [18] is 71.1%; in [13], 45.4%; in assay [14] it was -38.9% (active); in assay [15], 21.1%.

As to `O=c1n(CC2CO2)c(=O)n(CC2CO2)c(=O)n1CC1CO1` (centres undefined), the growth is 46.7% in assay [3]; 38.2% in [4]; 77.9% in assay [5]; 19.8% in assay [6]; -7.84% (active) in [7]; 88.4% in assay [16]. The growth in assay [8] is 32.5%; in [9], 19.2%; in assay [17], 17.8%; in assay [11], 64.4%; in [12] it was 108%; in assay [18], 100%. Besides, the growth in [13] is 52.3%; in [14], 79.2%; in assay [15], 72.2%.

Consider `C/C(=C\c1ccccc1)c1ccccn1`, for which the growth in assay [1] is 128%; in assay [2] it was 98.7%; in assay [3] it was 95.8%; in assay [4], 98.9%; in assay [5] it was 162%; in assay [6], 105%. For the same compound, the growth was 102% in assay [7]; 111% in assay [16]; 94.5% in assay [8]; 73.3% in [9]; 99.4% in [17]; 116% in assay [11]. Besides, the growth in assay [12] is 118%; in [13], 109%; in assay [14], 106%; in assay [15], 110%.

`CC(C)(O)C(=O)O`: the growth was 112% in assay [1]; 94% in [2]; 102% in assay [3]; 95.2% in assay [4]; 98.9% in [5]; 104% in assay [6]. The growth is 101% in assay [7]; 103% in [16]; 108% in assay [9]; 119% in assay [17]; 109% in assay [11]; 99.7% in assay [12]. In addition, the growth in assay [13] is 101%; in [14], 109%; in [20], 102%; in [15], 111%.

As for `CC1CCC2(OC1)OC1CC3C4CC=C5CC(O)CCC5(C)C4CCC3(C)C1C2C` (centres undefined), the growth is 122% in assay [1]; 96.6% in [2]; 100% in assay [3]; 86% in assay [4]; 101% in assay [5]; 93.5% in [6]. Besides, the growth in [16] is 110%; in assay [8], -55.7% (active); in [9], 102%; in assay [17], 29.7%; in assay [10], 71.4%; in [11], 102%. Further, the growth was 114% in assay [12]; 95.7% in [18]; 114% in [19]; 67.5% in assay [13]; 105% in assay [14]; 114% in assay [15].

Turning to `CCCCCCCCCCCCCCCc1ccc(N)c(OC2OC(CO)C(O)C(O)C2O)c1` (centres undefined), the growth was 80.6% in assay [1]; 81.6% in assay [2]; 87.6% in assay [3]; 57.6% in assay [4]; 113% in assay [5]; 86.1% in assay [6]. Also, the growth in assay [16] was 79.2%; in [8], 5.48% (active); in [9], 60.8%; in [17], 40.2%; in assay [11], 87.1%; in [12], 65.8%. In addition, the growth in [18] was 85.2%; in assay [14], 93.6%; in assay [20], 103%; in assay [15], 73%.
